The values below come from PubChem BioAssay (NCATS).

Results filed as inconclusive are left out. Entries that show only a call come without a potency. Active and inactive are the calls of the source. Calls come from the whole dose curve; as a rule, active = well fitted inhibition curve with a large enough effect; inconclusive = small, poorly fitted or top-dose-only effect; inactive = flat fitted curve, though single readings scatter.
Potency is the fitted concentration of half-maximal effect.

The test system of the test is Zika virus NS2B-NS3 protease. Put plainly: Primary screen GU AMC qHTS for Zika virus inhibitors (AID 1347154). Note: nearly all actives have a fitted effect of over 70% in size. Particulars: Zika NS2B-NS3 unlinked protease, AMC fluorogenic substrate; series mostly up to 54.1 µM. The source says:
Avindra Nath, Ph.D., National Institute of Neurological Disorders and Stroke (NINDS), Bethesda, MD
Radhakrishnan Padmanabhan, Ph.D., Georgetown University (GU), Washington D.C.
Zika Virus causes congenital defects, including microcephaly and is associated with Guillain-Barre syndrome, eningoencephalitis and myelitis in infected adult. […] Using a target-based approach, we hope to establish a screening paradigm to uncover novel, cell-active NS2B-NS3 protease (Zika Virus) specific inhibitors from NCATS' collection of small molecules using qHTS.
Early Translation Branch (ETB)
National Center for Advancing Translational Sciences (NCATS), Rockville, MD
National Institute of Health (NIH), Bethesda, Maryland
Padmanabhan lab provided the NS2B hydrophilic domain and NS3 protease domain in a noncovalent complex used for the unlinked assay. Control compound aprotinin is obtained from Thermo Scientific (#78432; Waltham, Massachusetts). NS2B-NS3 AMC substrate (Bz-Nle-Lys-Arg-Arg-AMC; Nle-KRR-AMC) purchased from Bachem (#I-1995; Torrance, CA). Ac-VKTGKR-AMC purchased from Genscript or Bachem, Ac-FAAGKR-AMC purchased from Genscript, Ac-GLVKRR-AMC purchased from Genscript, Ac-LKKR-AMC purchased from Genscript.
GU AMC unlinked NS2B-NS3 protease qHTS protocol
Briefly, 3 microL of Zika virus unlinked NS2B-NS3 protease (25 nM for linked final concentration), in assay buffer (10 mM Tris-HCl pH 8.0 with 0.01% Tween 20) was dispensed into a 1,536-well solid-bottom black plate (Greiner Bio One, Monroe, NC). […] Plates were then read immediately on a ViewLux High-throughput CCD imager (PerkinElmer, Waltham, MA) equipped with standard UV fluorescence optics (340(30) nm excitation, 450(20) nm emission) then incubated (room temperature, protected from light) for 15 minutes (~20% conversion). The change in fluorescence intensity over the 15-minute reaction period was normalized against no-inhibitor and no-enzyme controls and the resulting percent inhibition data were fitted to a 4-parameter Hill equation. Aprotinin was used as the intraplate control.
For orientation: In qHTS, concentration-response curves come from the screen itself.
Regarding `CCn1c(=O)c2c(nc(C=Cc3ccc(OC)c(OC)c3)n2C)n(CC)c1=O`, the Potency entry was “inactive”.
To `Nc1nc(=O)n([C@H]2C[C@H](O)[C@@H](CO)O2)cc1F` belongs “inactive”; to `CN(C)CC[C@H](c1ccc(Cl)cc1)c1ccccn1`, “inactive”.
For `C[C@@H](Oc1ccc2[nH]nc(C=Cc3cnn(CCO)c3)c2c1)c1c(Cl)cncc1Cl`, the Potency entry is “inactive”.
The result for `CNC(=O)c1cccc(-c2ccc3c(N4CCOC[C@H]4C)nc(N4CCOC[C@H]4C)nc3n2)c1` reads 24.1 µM (active).
Regarding `COc1cc(C[C@@H](CO)[C@H](CO)Cc2ccc(O)c(OC)c2)ccc1O`, the Potency entry is “inactive”.
Consider `NC(=O)c1ncn([C@@H]2O[C@H](CO)[C@@H](O)[C@@H]2O)c1O`, for which the Potency entry was “inactive”.
On to `O=[N+]([O-])c1cn2c(n1)OC[C@@H](OCc1ccc(OC(F)(F)F)cc1)C2`, for which the Potency result is “inactive”.
The result for `Cc1ccc2nc(NCCN)c3ncc(C)n3c2c1` reads “inactive”; that for `NC(=O)c1ncn([C@@H]2O[C@H](CO)[C@@H](O)[C@@H]2O)c1N`, “inactive”.
Regarding `COc1ccc(S(=O)(=O)Nc2cccnc2Nc2ccc(O)cc2)cc1`, the Potency result is “inactive”.
To `O=c1[nH]c(=O)n([C@H]2C[C@@H](O)[C@@H](CO)O2)cc1F` belongs “inactive”.
Consider `CN(C)c1ccc2cc(C(=O)N[C@@H](CCCN=C(N)CCl)C(=O)NCc3ccccc3)ccc2c1`, for which the Potency entry is “inactive”.
To `Oc1cc2c(cc1O)C1c3ccc(O)c(O)c3OCC1(O)C2` (stereo not given) belongs 24.1 µM (active).
For `CCOC(=O)C=C[C@H](C[C@@H]1CCNC1=O)NC(=O)[C@@H](CC(=O)[C@@H](NC(=O)c1cc(C)on1)C(C)C)Cc1ccc(F)cc1`, the Potency entry was “inactive”.
The result for `CN1CCc2c(c3ccccc3n2Cc2ccc(C(=O)NO)cc2)C1` reads “inactive”.
For `COc1ccc(Nc2cc(-c3cnc(N)nc3)nc(N3CCOCC3)n2)cn1`, the Potency result was “inactive”.
On to `CN1C(C(=O)Nc2ccccn2)=C(O)c2sc(Cl)cc2S1(=O)=O`, for which the Potency result was “inactive”.
Consider `COc1ccc2cc([S+]([O-])Cc3ncc(C)c(OC)c3C)nc2c1`, for which the Potency result is “inactive”.
The result for `C[C@H](NC(=O)C(C#N)=Cc1cccc(Br)n1)c1ccccc1` reads “inactive”.
Regarding `COc1ccc(C(C)=O)c(O)c1`, the Potency result is “inactive”.
To `CCOC(=O)C1=C(C)NC(=S)NC1c1cccc(O)c1` (stereo not given) belongs “inactive”.
The result for `CON=C(C(=O)N[C@@H]1C(=O)N2C(C(=O)O)=C(CSC(=O)c3ccco3)CS[C@H]12)c1csc(N)n1` reads “inactive”.
To `CC(C)(C)c1nc2c3cc[nH]c(=O)c3c3cc(F)ccc3c2[nH]1` belongs “inactive”.
As to `Cc1cnc(NC(=O)Nc2cc(Br)c(C)cc2OC[C@@H]2CNCCO2)cn1`, the Potency result was “inactive”.
In the case of `C[C@]12CC[C@@H]3c4ccc(O)cc4CC[C@H]3[C@H]1CC[C@H]2O`, the Potency result was “inactive”.
To `CCCNC(=O)[C@H]1O[C@H]1C(=O)N[C@H](C(=O)N1CCC[C@@H]1C(=O)OC)C(C)CC` (stereo not given in full) belongs “inactive”; to `CC(=O)NC(CS)C(=O)O` (stereo not given), “inactive”; to `O=c1c(O)c(-c2ccc(O)c(O)c2)oc2cc(O)ccc12`, 17.1 µM (active).
As for `CN1[C@H]2CC(OC(=O)[C@@H](CO)c3ccccc3)C[C@H]1[C@H]1O[C@H]12` (stereo not given in full), the Potency entry is “inactive”.
As to `C=CC(=O)Nc1cccc(Nc2nc(NC3CCC(N(C)C)CC3)nc3c2ncn3C(C)C)c1` (stereo not given), the Potency result was “inactive”.
To `COc1cc2ncnc(Nc3cccc(Br)c3)c2cc1OC` belongs “inactive”; to `Nc1ncn([C@@H]2O[C@H](CO)[C@@H](O)[C@@H]2O)c(=O)n1`, “inactive”; to `C=C1C[C@@]2(O)O[C@@]3(C[C@H]2C(C)C)[C@H](C)CC[C@H]13`, “inactive”.
The result for `c1cncc(CN2CCC(n3ncc4c(N5CCOCC5)nc(-c5ccc6[nH]ccc6c5)nc43)CC2)c1` reads “inactive”; that for `COc1cc([C@@H]2c3cc4c(cc3[C@H](O)[C@H]3COC(=O)[C@@H]23)OCO4)cc(OC)c1OC`, “inactive”.
Take `N#Cc1c(NC(=O)c2cccc3ccccc23)sc2c1CCCC2`: the Potency entry is “inactive”.
Take `CC1(C)O[C@@H]2C[C@H]3[C@@H]4CCC5=CC(=O)C=C[C@]5(C)[C@@H]4[C@@H](O)C[C@]3(C)[C@]2(C(=O)CO)O1`: the Potency entry is “inactive”.
For `CCCCCCCCCCCCc1ccc(S(=O)(=O)Nc2nncs2)cc1`, the Potency result was “inactive”.
For `CCOC(=O)[C@@H](N)Cc1ccc(-c2cc(O[C@H](c3ccc(Cl)cc3-n3ccc(C)n3)C(F)(F)F)nc(N)n2)cc1`, the Potency entry is “inactive”.
